Hits are enriched below; roughly 8.9% of the tested compounds scored in any of these assays.
DRD3 agonist = qHTS of D3 Dopamine Receptor Agonist: qHTS | max activation, % | D(3) dopamine receptor (Homo sapiens), P35462 | 410,000 tested, 0.58% active | D3R DiscoveRx beta-arrestin cells, luminescence, 90 min | AID 652048, 2013; in the data active = max activation above about 30%; note: 0% is about no effect
Target sequence (P35462 whole entry, looked up): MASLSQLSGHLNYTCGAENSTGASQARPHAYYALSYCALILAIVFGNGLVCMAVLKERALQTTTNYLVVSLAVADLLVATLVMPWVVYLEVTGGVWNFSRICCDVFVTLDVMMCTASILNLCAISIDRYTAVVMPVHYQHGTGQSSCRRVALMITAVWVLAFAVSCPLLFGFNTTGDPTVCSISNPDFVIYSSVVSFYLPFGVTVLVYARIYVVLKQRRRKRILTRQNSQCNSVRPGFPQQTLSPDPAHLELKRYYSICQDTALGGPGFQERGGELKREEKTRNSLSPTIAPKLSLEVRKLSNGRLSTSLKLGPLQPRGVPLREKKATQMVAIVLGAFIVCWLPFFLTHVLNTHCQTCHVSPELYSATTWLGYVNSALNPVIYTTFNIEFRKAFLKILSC
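Agonist-mode cell screen: cells plated at 1500/well and incubated overnight at 37 °C, then exposed to library compounds for 90 min at 37 °C. Detection reagent was added for 30–60 min at room temperature, and luminescence was read.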
KB-V1 MDR tox = qHTS assay for MDR1-selective chemotherapeutics: Primary screen using the drug-selected MDR subline cells KB-V1 | KB-V1 MDR cells viability, CellTiter-Glo, 72 h | Potency, µM (highest dose often 46.1 µM), most hits filed as cytotoxic | 400,000 tested, 3.4% active | AID 1347076, 2019; note: potency is the fitted concentration of half-maximal effect; % is set by controls: 0 for no effect and ±100 for the full control effect; nearly all actives have a fitted effect of over 60% in size
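Compound-treated KB-V1 multidrug-resistant cells, 72 h, 37 degrees C; viability by CellTiter-Glo. Fitted qHTS curves give the values.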
SW480 rerep = A quantitative high throughput screen for small molecules that induce DNA re-replication in SW480 colon adenocarcinoma cells; 340,000 tested, 1.8% active; SW480 DNA re-replication, Hoechst DNA content imaging, 48 h; Potency, µM (series often up to 46.1 µM), inactives show at the highest dose re-replication activation, actives largely listed as activators; note: potency is the fitted concentration of half-maximal effect; % of control where 0% means no effect; nearly all actives have a fitted effect of over 55% in size
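Quantitative HTS format with DMSO vehicle controls; 48 hr drug incubation at 37 C, then 40 min Hoechst staining and scanning imager measurement at 405 nm excitation.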
KB-3-1 cytotox = qHTS assay for MDR1-selective chemotherapeutics: Primary screen using the parental adenocarcinoma cell KB-3-1. KB-3-1 viability, CellTiter-Glo ATP luminescence, 72 h. Potency, µM (top dose mostly 46.1 µM), hits mostly cytotoxic. 400,000 tested, 1.4% active. AID 1347075, 2019; note: potency is the fitted concentration of half-maximal effect; % is set by controls: 0 for no effect and ±100 for the full control effect; nearly all actives have a fitted effect of over 60% in size
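Cytotoxicity in the drug-sensitive parental line KB-3-1 was scored as loss of CellTiter-Glo luminescence following 72 h incubation with compound. Values come from curve fitting of normalized concentration-response data.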
DRD3 antagonist = qHTS of D3 Dopamine Receptor Antagonist: qHTS; 360,000 tested, 2.5% active; D(3) dopamine receptor (Homo sapiens), P35462; max response, negative = inhibition, %; D3R cells, DiscoveRx beta-arrestin luminescence, antagonist mode; active compounds read low; in the data active = max response below about -50%; inconclusive = no clear call, values can overlap the other calls; note: % is set by controls: 0 for no effect and ±100 for the full control effect
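Cells plated overnight at 1500 cells/well, then exposed to library compounds with dopamine controls for 90 minutes at 37 degrees C. DiscoveRx reagent added for 30–60 minutes at room temperature; luminescence read, quantitative HTS format.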
MCF10A rerep = A quantitative high throughput screen for small molecules that induce DNA re-replication in MCF 10a normal breast cells; MCF 10A DNA re-replication, Hoechst nuclear intensity, 48 h; Potency, µM (top dose mostly 46.1 µM), inactives show at the highest dose activity, positive = re-replication, hits mostly activators; 350,000 tested, 2.9% active; note: potency is the fitted concentration of half-maximal effect; % of control where 0% means no effect; nearly all actives have a fitted effect of over 50% in size
The depositor's hits bear a star; ! = not confirmed by another sample; [ ] = remark or other dose. Unless noted, calls come from the whole dose curve; as a rule, active = well fitted curve in the direction sought with a large enough effect; inconclusive = small, poorly fitted or top-dose-only effect, or another doubt; inactive = no such curve, though single readings can be large; an effect the other way counts as inactive or inconclusive.

Screening Cc1cc(C)c2c(=O)cc(C(=O)Nc3ccc(S(=O)(=O)N(C)Cc4ccccc4)cc3)oc2c1 returned DRD3 agonist 17, KB-V1 MDR tox inactive and KB-3-1 cytotox inactive.
For Cc1ccccc1Cn1c(=O)n(CCc2ccccc2)c(=O)c2c(C)c(C)sc21 the results were DRD3 agonist 2, KB-V1 MDR tox inactive and KB-3-1 cytotox inactive.
For O=C(O)c1ccc2c(c1)C(=O)N(C(Cc1ccc(O)cc1)C(=O)O)C2=O (stereo not drawn) the results were DRD3 agonist -2, KB-V1 MDR tox inconclusive, SW480 rerep 0%, KB-3-1 cytotox inactive, DRD3 antagonist -70* and MCF10A rerep 354%[0.0737 µM].
For COc1ccc(CNC(=O)Cn2c(SCC(=O)Nc3ccc(C)c(C)c3)nc3ccccc32)cc1 the results were DRD3 agonist -28, KB-V1 MDR tox inactive and KB-3-1 cytotox inconclusive.
Cc1ccccc1-c1nc(Cc2ccccc2)no1 was read as DRD3 agonist 4, KB-V1 MDR tox inactive, SW480 rerep -1%, KB-3-1 cytotox inactive, DRD3 antagonist -53* and MCF10A rerep -1%.
`Cc1cc2cc(C(c3nnnn3C3CCCC3)N(Cc3cccnc3)Cc3ccco3)c(=O)[nH]c2cc1C` (stereo not drawn) gave DRD3 agonist -7, KB-V1 MDR tox inactive, SW480 rerep inconclusive, KB-3-1 cytotox inactive, DRD3 antagonist -25 and MCF10A rerep inconclusive.
`Cc1cc(C)n(C(C)CC(=O)Nc2cccc(C(F)(F)F)c2)n1` (stereo not drawn) gave DRD3 agonist 5, KB-V1 MDR tox inactive and KB-3-1 cytotox inactive.
Screening CCOc1ccc(CCNC(=O)c2cccc(-n3c(C)nc4cccnc43)c2)cc1 returned DRD3 agonist 2, KB-V1 MDR tox inconclusive and KB-3-1 cytotox inactive.
Cc1ccc(NC(=S)NNC(=O)c2cn(C)nc2C)cc1 was read as DRD3 agonist -6, KB-V1 MDR tox inactive, SW480 rerep -2%[9.22 µM], KB-3-1 cytotox inactive, DRD3 antagonist -67* and MCF10A rerep 15%.
O=C(CN1CCN(S(=O)(=O)c2cc(Br)ccc2Br)CC1)NCc1ccccc1Cl was read as DRD3 agonist 2, KB-V1 MDR tox 3.7µM*, SW480 rerep 11%, KB-3-1 cytotox inactive, DRD3 antagonist 7 and MCF10A rerep 12%.
`Cc1ccc(O)c(N=CC2=C(O)c3ccccc3C2=O)c1` gave DRD3 agonist -12, KB-V1 MDR tox inactive, SW480 rerep inconclusive, KB-3-1 cytotox inactive, DRD3 antagonist -54* and MCF10A rerep inconclusive.
Screening CCc1cccc(NC(=O)CNS(=O)(=O)c2ccc3nc(C)sc3c2)c1 returned DRD3 agonist 8.
For COc1ccc(-c2noc(CSc3nc(N)cc(=O)[nH]3)n2)cc1 the results were DRD3 agonist 9, KB-V1 MDR tox inconclusive, SW480 rerep -5%, KB-3-1 cytotox 21µM*!, DRD3 antagonist 49 and MCF10A rerep inconclusive.
For CC(=O)c1ccc(OCC(O)CN2CCN(Cc3ccc4c(c3)OCO4)CC2)cc1 (stereo not drawn) the results were DRD3 agonist -12, KB-V1 MDR tox inconclusive, SW480 rerep 4%, KB-3-1 cytotox inactive, DRD3 antagonist -51*! and MCF10A rerep 28%.
`COC(=O)c1cc(NC(=O)c2ccccc2)c(=O)oc1C` gave DRD3 agonist 4, KB-V1 MDR tox inactive, SW480 rerep -136%, KB-3-1 cytotox inactive, DRD3 antagonist 9 and MCF10A rerep -2%.
CN(C)c1ccc(CN2CCCCCC2)cc1 was read as DRD3 agonist -25, KB-V1 MDR tox inactive, SW480 rerep -11%, KB-3-1 cytotox inactive, DRD3 antagonist inconclusive and MCF10A rerep 2%.
`Cc1ccccc1NC(=O)CCSc1nnnn1-c1ccccc1` gave DRD3 agonist 31*, KB-V1 MDR tox inactive, SW480 rerep 12%, KB-3-1 cytotox inactive, DRD3 antagonist -23 and MCF10A rerep 0%.
O=C(Nc1ccccc1O)c1cccc(S(=O)(=O)N2CCOCC2)c1 was read as DRD3 agonist 1, KB-V1 MDR tox inactive, SW480 rerep -6%, KB-3-1 cytotox inactive, DRD3 antagonist -3 and MCF10A rerep -6%.
For O=C(Nc1cccc(C(F)(F)F)c1)C1CCCN(c2ncccn2)C1 (stereo not drawn) the results were DRD3 agonist -14, KB-V1 MDR tox 16µM*, SW480 rerep -3%, KB-3-1 cytotox inactive, DRD3 antagonist 60 and MCF10A rerep -4%.
For O=C(NC(=S)N1CCN(c2ccc([N+](=O)[O-])cc2)CC1)c1ccccc1F the results were DRD3 agonist -6, KB-V1 MDR tox 21µM*, SW480 rerep -2%, KB-3-1 cytotox inactive, DRD3 antagonist -24 and MCF10A rerep 10%.
`Cc1nc2ccccc2nc1/C=C/c1ccc(N(C)C)cc1` gave KB-V1 MDR tox inconclusive and KB-3-1 cytotox 5.2µM*.
Screening O=C(Nc1ccc(F)cc1)c1cc(-c2ccncc2)nc2c(Cl)cccc12 returned DRD3 agonist 3, KB-V1 MDR tox inconclusive, SW480 rerep 20%, KB-3-1 cytotox inactive, DRD3 antagonist 11 and MCF10A rerep inconclusive.
`NC(=O)/C(=N\OC(=O)c1ccco1)c1nc(-c2ccc(Br)cc2)cs1` gave DRD3 agonist 4, KB-V1 MDR tox 9.2µM*, SW480 rerep 16%, KB-3-1 cytotox inconclusive, DRD3 antagonist -22 and MCF10A rerep 12%.
Screening COc1ccccc1C1=NOC(COc2ccc3c(C)cc(=O)oc3c2)C1 (stereo not drawn) returned DRD3 agonist 4, KB-V1 MDR tox 18µM*, SW480 rerep 8.2µM*, KB-3-1 cytotox 1.2µM*, DRD3 antagonist -27 and MCF10A rerep 1.6µM*.
`CC1CCCN(C(=O)c2cc3c(=O)n(C)c4ccccc4c3s2)C1` (stereo not drawn) gave DRD3 agonist -13, KB-V1 MDR tox inactive and KB-3-1 cytotox inactive.
For O=C(O)c1ccc(Cn2cc(/C=C\[N+](=O)[O-])c3ccccc32)o1 the results were DRD3 agonist 3, KB-V1 MDR tox inactive, SW480 rerep 1%, KB-3-1 cytotox inactive, DRD3 antagonist -24 and MCF10A rerep -12%.
